Each structure is given as a SMILES string. Records with an inconclusive call do not appear. The source made the active and inactive calls. Rule for the calls, unless noted: active = hit-call score of the fitted dose curve at least 0.9, where 1 is the maximum; inactive = score below 0.9.

Twelve compounds from PubChem BioAssay (EPA / NIEHS) can be followed below.

Assay [1] is described as follows: VALA_TUBHUV_Agonist_TubuleLength: VALA Sciences human Umbilical Vein Endothelial Tubule Formation (TUBHUV) Agonism Assay (AID 2284337; active = hit-call score of the fitted dose curve at least 0.9, where 1 is the maximum). The method, boiled down: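 Tubule length quantified by CD31 immunofluorescence imaging after fixation. HUVEC-HDF co-cultures (1:3) pre-grown 3 days with 10 ng/ml VEGF, then dosed 3 days in VEGF medium; 0.1 % DMSO vehicle baseline.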

Assay [2] is described as follows: VALA_TUBIPS_Agonist_CellCount: Viability Assessment in the VALA Sciences human iPS-derived Endothelial Tubule Formation (TUBIPS) Agonism Assay (AID 2284338; active = hit-call score of the fitted dose curve at least 0.9, where 1 is the maximum).
Assay [3] is described as follows: CCTE_Mundy_HCI_iCellGluta_NOG_NeuronCount: CCTE's Neurite Outgrowth Assay in iCellGluta cells for Neuron Count, Mundy Lab (AID 2284340; active = hit-call score of the fitted dose curve at least 0.9, where 1 is the maximum;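 note: cells fixed about 48 h after compound addition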). The method, boiled down: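 Neuron count read by automated high-content imaging of Hoechst 33342 and betaIII-tubulin/Alexa Fluor-488 labelling in human iPSC glutamatergic neurons. Activity fitted relative to DMSO.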
Assay [4] in a line: CCTE_Mundy_HCI_iCellGluta_NOG_NeuriteCount: CCTE's Neurite Outgrowth Assay in iCellGluta cells for Neurite Count, Mundy Lab (AID 2284342; active = hit-call score of the fitted dose curve at least 0.9, where 1 is the maximum;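 note: chemical exposure about 48 hours starting 2 hours after plating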).
Assay [5] relates to SRY-box transcription factor 17 (SOX17) Protein Expression, Deisenroth Lab, SOX17 (gene 64321). As to the kind of experiment: CCTE_Deisenroth_DEVTOX-GLR_legacy_Sox17: (Legacy) CCTE's DevTox GLR-Endo Assay Evaluation of SRY-box transcription factor 17 (SOX17) Protein Expression, Deisenroth Lab (AID 2284341). As to conditions: actives raise or lower the signal. The method, boiled down: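 RUES2-GLR human pluripotent cells differentiated toward endoderm for 48 h, dosed twice at 24 h intervals (1 nM–200 uM, 10 points). Imaging gives % SOX17+ cells (intensity >5x BMAD above pluripotent control median); bidirectional fit versus 0.2% DMSO.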

Assay [6] relates to SRY-box transcription factor 2 (SOX2) Protein Expression, Deisenroth Lab, SOX2 (gene 6657). Put plainly: CCTE_Deisenroth_DEVTOX-GLR_legacy_Sox2: (Legacy) CCTE's DevTox GLR-Endo Assay Evaluation of SRY-box transcription factor 2 (SOX2) Protein Expression, Deisenroth Lab (AID 2284346). The essentials: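 Two exposures, 24 h apart, during 48 h defined-media differentiation of seeded RUES2-GLR cells; nuclei-stained cells imaged. Sox2 positivity called at 5x BMAD above endoderm control median, DMSO median subtracted.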

Assay [7] is described as follows: Tanguay_ZF_120hpf_MO24: Oregon State University Tanguay Lab 24 Hour Post-fertilization zebrafish Assay for Mortality (AID 2284389). The essentials: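 Embryo death at 24 hpf was recorded as present or absent in Tropical 5D zebrafish, dechorionated at 4 hpf and dosed statically from 6 hpf (28C, 0.64% DMSO); 5 uM trimethyltin chloride served as positive control.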

The nature of assay [8]: Tanguay_ZF_120hpf_CRAN: Oregon State University Tanguay Lab 120 Hour Post-fertilization zebrafish Assay for Craniofacial Malformation (AID 2284397). The essentials:
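Scoring of craniofacial malformation as a binary endpoint was done at 120 hpf by brightfield microscopy and was not done in dead embryos. Exposure was static, starting at 6 hpf, in dechorionated wild-type embryos held singly at 28C with 0.64% DMSO final.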

Assay [9] in a line: Tanguay_ZF_120hpf_AXIS: Oregon State University Tanguay Lab 120 Hour Post-fertilization zebrafish Assay for Axial Malformation (AID 2284398). The method, boiled down:
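Scoring was binary (present or absent) for body-axis defects, judged by brightfield imaging at 120 hpf in surviving larvae. Exposure was static at 28C from 6 hpf in chorion-free 5D wild-type embryos, with 0.64% DMSO vehicle.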

A short description of assay [10]: Tanguay_ZF_120hpf_EDEM: Oregon State University Tanguay Lab 120 Hour Post-fertilization zebrafish Assay for Edema Malformation (AID 2284400). The essentials: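 Edema recorded as a binary endpoint under brightfield at 120 hpf, excluding embryos that died. Exposure was static, sealed, 28C, from 6 hpf in dechorionated wild-type larvae, final DMSO 0.64%, DMSO as baseline.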

The nature of assay [11]: Tanguay_ZF_120hpf_BRN: Oregon State University Tanguay Lab 120 Hour Post-fertilization zebrafish Assay for Brain Region Malformation (AID 2284402). The essentials: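 Binary brightfield scoring of brain malformation at 120 hpf in 5D wild-type larvae, chorion removed with pronase at 4 hpf. Static exposure began at 6 hpf, 28C, sealed plates, DMSO 0.64% (vol/vol) as vehicle baseline.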

A short description of assay [12]: Tanguay_ZF_120hpf_TCHR: Oregon State University Tanguay Lab 120 Hour Post-fertilization zebrafish Assay for Touch Responsive (AID 2284403). The essentials: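 Binary touch-response calls are made at 120 hpf in 5D wild-type zebrafish larvae. These larvae were dechorionated with pronase and exposed singly from 6 hpf in sealed, dark plates at 28 °C with 0.64% DMSO final; dead embryos are excluded.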

The nature of assay [13]: CCTE_Padilla_ZF_Score.Craniofacial: CCTE's 144 Hour Post-fertilization zebrafish Assay Score for Craniofacial Malformation, Padilla Lab (AID 2284405). The method, boiled down:
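Craniofacial defects were scored at 6 dpf by two blinded observers using stereomicroscopy. Exposure of wild-type embryos began at 6–8 hpf in sealed wells of 10% Hanks' solution at 26C, with chemical removed by rinsing at 5 dpf.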

The nature of assay [14]: CCTE_Padilla_ZF_Score.Edema: CCTE's 144 Hour Post-fertilization zebrafish Assay Score for Edema Malformation, Padilla Lab (AID 2284406). The essentials:
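Edema scored at 6 dpf by two blinded observers under a stereo microscope, in single outbred wild-type larvae exposed from 6-8 hpf in sealed wells (Hanks', 26C, 14:10 h light) and chemical-free after a 5 dpf rinse.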

Assay [15] can be described thus: CCTE_Padilla_ZF_Score.Spine: CCTE's 144 Hour Post-fertilization zebrafish Assay Score for Spine Malformation, Padilla Lab (AID 2284407). The method, boiled down:
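Spine malformation scored at 6 dpf by two independent blinded observers under stereomicroscope, after static sealed exposure from 6–8 hpf at 26C in Hanks' solution with rinse on 5 dpf. Positive-direction fit against DMSO control.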

Assay [16] in a line: CCTE_Padilla_ZF_Score.Position: CCTE's 144 Hour Post-fertilization zebrafish Assay Score for Position, Padilla Lab (AID 2284409). The method, boiled down:
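Wild-type zebrafish embryos (with chorions) exposed singly from 6–8 hpf in sealed wells of Hanks' solution at 26C, rinsed at 5 dpf. At 6 dpf, blinded assessors scored abnormal water-column position by brightfield stereomicroscopy, relative to DMSO.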

The next assay deals with SERPINA7 (gene 6906). As to the kind of experiment: CCTE_GLTED_hTBG: CCTE's human Thyroxine-binding Globulin (TBG) Inhibition Assay, Great Lakes Toxicology and Ecology Division (GLTED) Lab (AID 2284343; active = hit-call score of the fitted dose curve at least 0.9, where 1 is the maximum;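 note: active chemicals lower fluorescence versus DMSO baseline by displacing probe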). The method, boiled down: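 Fluorescence (ex 380/em 475) reports ANSA displaced from human TBG after a 2 h incubation with test chemical, without cells. Loss of signal indicates displacement, with DMSO serving as baseline.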

Consider `Cn1cc[nH]c1=S`, for which the result in assay [1], in assay [2], in assay [3] and in assay [4] was inactive.

For the compound `NNC(=O)c1ccncc1`, the result in assay [5] and in assay [6] was inactive.

For the compound `FC(F)(F)COC(OCC(F)(F)F)OCC(F)(F)F`, the compound was called inactive in assay [7], in [8], in assay [9], in [10], in [11] and in assay [12]. The compound was called inactive in [13], in assay [14], in assay [15] and in [16].

In general, AC50 refers to the concentration at which the activity in the assay is half-maximal. Turning to `NC(=O)N1c2ccccc2C=Cc2ccccc21`, the AC50 was 100 µM (active) in assay [5] and 30.5 µM (active) with SERPINA7 (gene 6906). Moreover, the result in assay [6] was inactive.

Consider `C[Si](C)(C)C(F)(F)C(F)(F)C(F)(F)F`, for which the compound was called inactive in assay [7], in assay [8], in assay [9], in assay [10], in assay [11] and in [12]. For the same compound, the compound was called inactive in assay [13], in assay [14], in [15] and in assay [16].

Turning to `C[C@]12C=CC(=O)C=C1CC[C@H]1[C@@H]3C[C@@H](O)[C@](O)(C(=O)CO)[C@@]3(C)C[C@H](O)[C@@]12F`, the AC50 in assay [4] is 23.7 µM (active).

As for `OCCC(F)(F)C(F)(F)C(F)(F)C(F)(F)F`, the compound was classed as inactive in assay [7], in assay [8], in [9], in assay [10], in assay [11] and in [12]. The compound was called inactive in assay [13], in [14], in [15] and in [16].

With `O=C(NO)C1(NS(=O)(=O)c2ccc(Oc3ccc(F)cc3)cc2)CCOCC1`, the outcome in the assay on SERPINA7 (gene 6906) was inactive.

Turning to `O=S(=O)(O)CCC(F)(F)C(F)(F)C(F)(F)C(F)(F)C(F)(F)C(F)(F)F`, the outcome in [7], in assay [8], in assay [9], in assay [10], in assay [11] and in assay [12] was inactive. The compound was classed as inactive in assay [13], in assay [14], in [15] and in [16].

Turning to `CCN(CC)C(=S)SSC(=S)N(CC)CC`, the compound was classed as inactive in [1] and in [2]. Moreover, in the assay with SERPINA7 (gene 6906), the AC50 is 11.7 µM (active).

Consider `CCCCCCCCCCCCCCCCOS(=O)(=O)O`, for which the AC50 in the assay with SERPINA7 (gene 6906) was 2.91 µM (active).

`NCC(F)(F)C(F)(F)C(F)(F)C(F)(F)F`: the outcome in [7], in [8], in [9], in assay [10], in assay [11] and in [12] was inactive. For the same compound, the compound was classed as inactive in assay [13], in assay [14], in assay [15] and in [16].
